The nature of assay [1]: qHTS for Inhibitors of the Functional Ribonucleoprotein Complex (vRNP) of Lassa (LASV) Arenavirus: LASV Primary Screen - GLuc reporter signal (AID 1347082; calls by dose curve; tested in HEK293 reporter line; note: series mostly up to about 57 µM; nearly all actives have a fitted effect of over 60% in size).
Assay [2] is described as follows: qHTS for Inhibitors of the Functional Ribonucleoprotein Complex (vRNP) of Lassa (LASV) Arenavirus: Viability assay - alamar blue signal for LASV Primary Screen (AID 1347083; calls by dose curve; tested in HEK293 reporter line; note: series mostly up to about 57 µM; nearly all actives have a fitted effect of over 80% in size). Background: In qHTS, concentration-response curves come from the screen itself.
The target in assay [3] is Nucleoprotein (Lymphocytic choriomeningitis virus (strain Armstrong)) (UniProt P09992). Description: qHTS for Inhibitors of the Functional Ribonucleoprotein Complex (vRNP) of Lymphocytic Choriomeningitis Arenaviruses (LCMV): LCMV Primary Screen - GLuc reporter signal (AID 1347086; calls by dose curve; note: series mostly up to about 57 µM; nearly all actives have a fitted effect of over 70% in size).
Sequence of Nucleoprotein (Lymphocytic choriomeningitis virus (strain Armstrong)) (P09992 whole entry, looked up): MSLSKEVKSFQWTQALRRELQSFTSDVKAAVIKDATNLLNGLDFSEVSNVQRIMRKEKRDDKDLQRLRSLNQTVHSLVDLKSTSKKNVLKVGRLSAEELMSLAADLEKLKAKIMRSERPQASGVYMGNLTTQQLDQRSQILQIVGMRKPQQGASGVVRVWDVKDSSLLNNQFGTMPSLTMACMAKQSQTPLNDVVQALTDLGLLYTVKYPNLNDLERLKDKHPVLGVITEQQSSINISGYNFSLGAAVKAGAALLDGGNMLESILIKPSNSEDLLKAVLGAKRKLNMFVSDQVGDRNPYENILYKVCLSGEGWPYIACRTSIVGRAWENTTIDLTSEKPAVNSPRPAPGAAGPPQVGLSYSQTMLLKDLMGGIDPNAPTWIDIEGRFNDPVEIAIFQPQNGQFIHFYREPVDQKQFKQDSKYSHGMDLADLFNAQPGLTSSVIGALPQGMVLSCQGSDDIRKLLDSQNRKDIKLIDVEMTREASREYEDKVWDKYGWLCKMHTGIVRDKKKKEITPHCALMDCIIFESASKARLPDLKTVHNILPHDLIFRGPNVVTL
Assay [4] in a line: qHTS for Inhibitors of the Functional Ribonucleoprotein Complex (vRNP) of Lymphocytic Choriomeningitis Arenaviruses (LCMV): Viability assay - alamar blue signal for LCMV Primary Screen (AID 1347085; calls by dose curve; tested in HEK293 reporter line; note: series mostly up to about 57 µM; nearly all actives have a fitted effect of over 80% in size).
A short description of assay [5]: qHTS of pediatric cancer cell lines to identify multiple opportunities for drug repurposing: Primary screen for TC32 cells (AID 1347089). Note: nearly all actives have a fitted effect of over 60% in size. The essentials: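 TC32 cells, 500-1,000/well in growth medium, compound-treated 48 h at 37 °C; viability from CellTiter-Glo luminescence. Primary screen: MIPE 11-point (0.78 nM–46 µM final), NPC 8-point (0.59 nM–46 µM final); confirmatory at 11-point dilutions.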

Assay [6] in a line: qHTS of pediatric cancer cell lines to identify multiple opportunities for drug repurposing: Primary screen for SJ-GBM2 cells (AID 1347091). Note: potency is the fitted concentration of half-maximal effect. The gist of the method: (§1)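 Viability measured as metabolically active cells via CellTiter-Glo luminescence following 48 hours of compound exposure, 11-point dilutions in confirmatory testing. 500-1,000 cells/well plated 5 hours before dosing; controls were DMSO and 2.3 µM bortezomib.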

Assay [7] in a line: qHTS of pediatric cancer cell lines to identify multiple opportunities for drug repurposing: Primary screen for SK-N-MC cells (AID 1347093). Note: potency is the fitted concentration of half-maximal effect. The essentials: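 Metabolically active cells were quantified by ATP-dependent luminescence (CellTiter-Glo, 15 min at room temperature) following 48 h treatment. Cells had been plated at 500-1,000 per well and settled for 5 h beforehand.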

The nature of assay [8]: qHTS of pediatric cancer cell lines to identify multiple opportunities for drug repurposing: Primary screen for BT-37 cells (AID 1347094). Note: potency is the fitted concentration of half-maximal effect. The essentials:
(§2)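 500-1,000 cells/well; 5 h pre-incubation 37 °C/5% CO2; compound pinned; 48 h; CellTiter-Glo, 15 min RT; luminescence. MIPE 11-pt from 0.78 nM, NPC 8-pt from 0.59 nM final. Bortezomib 2.3 µM final as positive control.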

Assay [9] can be described thus: qHTS of pediatric cancer cell lines to identify multiple opportunities for drug repurposing: Primary screen for NB-EBc1 cells (AID 1347095). Note: potency is the fitted concentration of half-maximal effect. The essentials: as §2
A short description of assay [10]: qHTS of pediatric cancer cell lines to identify multiple opportunities for drug repurposing: Primary screen for U-2 OS cells (AID 1347096). Note: nearly all actives have a fitted effect of over 50% in size. The essentials:
(§3)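 Viability after 48 h compound treatment at 37C, 500-1,000 cells/well, read as ATP luminescence with CellTiter-Glo. Primary screens used 11-point (MIPE, 0.78 nM-46 µM) or 8-point (NPC, 0.59 nM-46 µM) final concentrations; follow-up screens used 11-point dilutions.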

The nature of assay [11]: qHTS of pediatric cancer cell lines to identify multiple opportunities for drug repurposing: Primary screen for SK-N-SH cells (AID 1347098). Note: nearly all actives have a fitted effect of over 65% in size. Note: potency is the fitted concentration of half-maximal effect. The gist of the method:
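Cells (500-1,000/well) rested 5 h, then received compounds for 48 h; metabolically active cells were measured by CellTiter-Glo luminescence. Final concentrations spanned up to 46 µM (MIPE, 11-point) or 0.59 nM-46 µM (NPC, 8-point) in primary screens, 11-point in follow-ups.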

A short description of assay [12]: qHTS of pediatric cancer cell lines to identify multiple opportunities for drug repurposing: Primary screen for NB1643 cells (AID 1347099). Note: nearly all actives have a fitted effect of over 50% in size. Note: potency is the fitted concentration of half-maximal effect. The gist of the method:
as §2

Assay [13] is described as follows: qHTS of pediatric cancer cell lines to identify multiple opportunities for drug repurposing: Primary screen for LAN-5 cells (AID 1347100). Note: potency is the fitted concentration of half-maximal effect. The essentials: as §3
Assay [14] is described as follows: qHTS of pediatric cancer cell lines to identify multiple opportunities for drug repurposing: Primary screen for Saos-2 cells (AID 1347097). Note: nearly all actives have a fitted effect of over 40% in size. Note: potency is the fitted concentration of half-maximal effect. The gist of the method:
as §2

Assay [15] in a line: qHTS of pediatric cancer cell lines to identify multiple opportunities for drug repurposing: Primary screen for DAOY cells (AID 1347090). Note: potency is the fitted concentration of half-maximal effect; nearly all actives have a fitted effect of over 55% in size. The gist of the method: as §1
Assay [16] in a line: qHTS of pediatric cancer cell lines to identify multiple opportunities for drug repurposing: Primary screen for A673 cells (AID 1347092). Note: nearly all actives have a fitted effect of over 45% in size. The essentials:
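A673 cells (500-1,000 cells/well) were treated 48 hours at 37 degrees C with compounds at 11-point (0.78 nM to 46 µM) or 8-point (0.59 nM to 46 µM) dilutions. Viability read by CellTiter-Glo luminescence; concentration-response curves fitted.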

Inconclusive results are not listed. Active and inactive are the calls of the source. Unless noted, calls come from the whole dose curve; as a rule, active = well fitted curve in the direction sought with a large enough effect; inconclusive = small, poorly fitted or top-dose-only effect, or another doubt; inactive = no such curve, though single readings can be large; an effect the other way counts as inactive or inconclusive.

With `O=C(CS)Nc1ccccc1`, the Potency entry in assay [1], in assay [2] and in [3] was “inactive” each time.

Take `CCCCCCCCC(=O)NCc1ccc(O)c(OC)c1`: the Potency entry in [1], in assay [2], in assay [4], in assay [3], in assay [5] and in assay [10] was “inactive” throughout. The Potency in [6] was 1 nM (active); in assay [7], 0.001 µM (active); in [8], 0.001 µM (active); in assay [9], 1 nM (active); in assay [11] it was 0.0014 µM (active); in assay [12], 1 nM (active). For the same compound, the Potency in [13] is 0.001 µM (active).

With `C=C[C@@]1(C)CC(=O)[C@]2(O)[C@@]3(C)[C@@H](O)CCC(C)(C)[C@@H]3[C@H](O)[C@H](OC(C)=O)[C@@]2(C)O1`, the Potency entry in assay [1], in assay [2] and in assay [3] was “inactive” each time.

`Nc1ccc(Cl)cc1C(=O)c1ccccc1F`: the Potency entry in assay [1], in assay [2], in assay [4], in assay [3], in [6] and in [8] was “inactive” each time. Moreover, the Potency result in assay [10], in assay [12] and in [13] was “inactive” each time.

Consider `CN(C)CCc1c[nH]c2ccc(O)cc12`, for which the Potency entry in assay [1], in assay [2], in assay [4], in [3], in assay [6] and in assay [8] was “inactive” throughout. Besides, the Potency entry in assay [9], in assay [10], in [14], in assay [11], in [12] and in assay [13] was “inactive” in each case.

In the case of `CC[C@H]1C[C@@H]2C[C@H]3c4[nH]c5ccc(OC)cc5c4CCN(C2)[C@@H]13`, the Potency result in [1], in [2], in [4], in assay [3], in assay [5] and in assay [6] was “inactive” throughout. Also, the Potency result in assay [9] and in assay [12] was “inactive” in each case. Further, in assay [11], the Potency was 30.9 µM (active).

Take `CCCCCCCCCCCC[N+](C)(C)CCOc1ccccc1`: the Potency result in assay [1], in assay [2], in [4] and in assay [3] was “inactive” each time. Further, the Potency in assay [15] is 26.6 µM (active); in [7], 6.68 µM (active); in assay [8], 30.9 µM (active); in [14], 13.3 µM (active); in [11], 13.7 µM (active); in [13], 23.7 µM (active).

With `Clc1ccc(C(OCCN2CCCCC2)c2ccccc2)cc1` (stereo unspecified), the Potency entry in [1], in assay [2], in assay [4], in assay [3], in [5] and in [10] was “inactive” each time. Besides, the Potency result in assay [14], in assay [12] and in assay [13] was “inactive” in each case.

In the case of `CCN(Cc1ccc(Cl)nc1)/C(=C/[N+](=O)[O-])NC`, the Potency entry in assay [1], in assay [2], in assay [4], in assay [3], in assay [5] and in assay [6] was “inactive” each time. Further, the Potency entry in [7], in assay [8], in [9], in [10], in [14] and in assay [11] was “inactive” each time. Moreover, the Potency result in assay [12] and in assay [13] was “inactive” throughout.

`O=C1OC2(c3ccccc31)c1cc(I)c(O)c(I)c1Oc1c2cc(I)c(O)c1I`: the Potency result in assay [1], in assay [2] and in assay [3] was “inactive” throughout.

`CN1C2CCC(C)(C)C1CC(OC(=O)C(O)(c1cccs1)c1cccs1)C2` (stereo unspecified): the Potency entry in assay [1], in assay [2], in assay [4], in [3], in assay [5] and in assay [16] was “inactive” in each case. The Potency entry in assay [7], in assay [8], in [9], in assay [10], in assay [14] and in [12] was “inactive” throughout. For the same compound, the Potency result in assay [13] is “inactive”.

For the compound `OC(c1ccccc1)(c1ccccc1)C1CCNCC1`, the Potency result in assay [1], in assay [2], in assay [4], in assay [3], in [5] and in assay [6] was “inactive” each time. Moreover, the Potency entry in assay [7], in assay [8], in assay [9], in [14], in [11] and in assay [12] was “inactive” each time. Further, in assay [13], the Potency result is “inactive”.

Regarding `CN(C)CCCOc1nn(Cc2ccccc2)c2ccccc12`, the Potency result in assay [1], in [2] and in assay [3] was “inactive” throughout.

In the case of `c1ccc(CC2=NCCN2)cc1`, the Potency result in assay [1], in [2] and in assay [3] was “inactive” each time.

`CNC(C)Cc1ccc2c(c1)OCO2` (stereo unspecified): the Potency entry in assay [1], in [2], in assay [4], in assay [3], in assay [6] and in [8] was “inactive” in each case. Further, the Potency result in [9], in [10], in assay [11], in assay [12] and in assay [13] was “inactive” in each case.

`O=C(CCCCl)c1ccc(F)cc1`: the Potency entry in assay [1], in assay [2], in assay [4], in [3], in assay [5] and in assay [6] was “inactive” each time. For the same compound, the Potency entry in [7], in [8], in assay [9], in assay [10], in assay [14] and in assay [11] was “inactive” in each case. Further, the Potency entry in assay [12] and in [13] was “inactive” in each case.

In the case of `CCOC(=O)OC(C)OC1=C(C(=O)Nc2ccccn2)N(C)S(=O)(=O)c2ccccc21` (stereo unspecified), the Potency entry in [1], in assay [2] and in [3] was “inactive” each time.

As to `CCOC(=O)c1ccc(C#Cc2ccc3c(c2)C(C)(C)CCS3)nc1`, the Potency result in [1], in assay [2] and in [3] was “inactive” each time.

`CC1(C)O[C@@H]2C[C@H]3[C@@H]4CCC5=CC(=O)CC[C@]5(C)[C@@]4(F)[C@@H](O)C[C@]3(C)[C@]2(C(=O)CCl)O1`: the Potency entry in [1], in assay [2] and in assay [3] was “inactive” in each case.

For `C#C[C@]1(O)CC[C@H]2[C@@H]3CCC4=CC(=O)CCC4=C3C=C[C@@]21CC`, the Potency entry in [1], in assay [2], in assay [4], in assay [3], in [5] and in assay [6] was “inactive” throughout. Besides, the Potency entry in assay [9], in assay [10], in assay [14] and in assay [13] was “inactive” each time.

The record behind these values is PubChem BioAssay (NCATS).
